The values below come from PubChem BioAssay (Tox21).

Results filed as inconclusive are left out. Active and inactive are the calls of the source. Unless noted, the call rests on the fitted dose curve; in most records, active means well fitted inhibition curve with a large enough effect in the repeat runs; inconclusive means weak or mixed curves, or effect the other way; inactive means no such curve, though single readings can be large or run the other way.

The first assay has as its target Nuclear receptor ROR-gamma (Homo sapiens) (UniProt P51449). In words: qHTS assay to identify small molecule antagonists of the retinoid-related orphan receptor gamma (ROR-gamma) signaling pathway (AID 1159521;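 further: CHO cells with doxycycline inducible ROR-gamma driving an RORE luciferase reporter; top concentration of the series differs between compounds; on the % scale 0 is the no-effect control and ±100 the full control effect; nearly all actives have a fitted effect of over 50% in size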). Particulars: Tet-on RORgamma CHO cells, RORE-luciferase, 16 h; series mostly up to 92.4 µM. In a few lines:
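Cells were plated, rested 4 h at 37 C, exposed to compounds for 2 h, then given 1 uM final doxycycline hyclate to induce RORγ expression. After 16 h, ONE-Glo luminescence from the ROR response element reporter was measured.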
Consider `CC(=O)OC1CCCCC1C(C)(C)C` (stereo unspecified), for which the compound was classed as inactive.
Consider `O=C=NCC1CCCC(CN=C=O)C1` (stereo unspecified), for which the compound was called inactive.
Same read-out and setting: then `COS(=O)(=O)O`, with “inactive”.
Consider `CCC(C(=O)OCCN1CCOC(c2ccccc2)C1C)c1ccccc1` (stereo unspecified), for which the outcome was inactive.
As for `COc1nc(N)nc2nc[nH]c12`, the compound was called inactive.
Same read-out and setting: then `CC1(C)[C@H]2CC[C@](C)(C2)[C@H]1O`, with “inactive”; and `O=C1CCCCO1`, with “inactive”; and `CCCCOC(=O)[C@H](C)O`, with “inactive”.
Still for that read-out and setting: the value for `CCc1occc(=O)c1O` was “inactive”.
For the compound `Nc1nnnn1-c1ccccc1`, the compound was called inactive.
Regarding `Cc1ccc2c(c1)C(=O)c1ccccc1C2=O`, the compound was classed as inactive.
On the same count and under the same terms, then `NCc1ccc(S(N)(=O)=O)cc1`, with “inactive”; and `COc1cc(/C=C/C(N)=O)cc(OC)c1OC`, with “inactive”.
Still for that read-out and setting: then `CN(C)CCOC(=O)C(c1ccccc1)C1(O)CCCC1` (stereo unspecified), with “inactive”; and `Cn1c(=O)c2[nH]c(Br)nc2n(C)c1=O`, with “inactive”; and `C=CC/C=C/C`, with “inactive”.
For `C=CC(=O)CCCCC`, the outcome was inactive.
Still for that read-out and setting: then `O=C(CN1CCNCC1)NC1CCCCC1`, with “inactive”.
Still for that read-out and setting: then `CC(=O)OCC(=O)Nc1cc(C#N)cc(NC(=O)COC(C)=O)c1Cl`, with “inactive”.
The same measure, in the same setting: the value for `CC1(C)Cc2cccc(N)c2O1` was “inactive”; that for `Cc1ccccc1C(N)=O` was “inactive”.
For the compound `CCC(C)C(=O)OCCc1ccccc1` (stereo unspecified), the outcome was inactive.
The same measure, in the same setting: the value for `CSc1cnccn1` was “inactive”; that for `CCCCCCCCCOC(=O)c1ccccc1C(=O)OCCCCCCCCC` was “inactive”.
Turning to `CCn1cc(C(=O)O)c(=O)c2cnc(N3CCCC3)nc21`, the activity change, negative = inhibition is 14.3% [at 8.39 µM] (inactive).
With `CC12CCC(C1)C(C)(C)C2O` (stereo unspecified), the outcome was inactive.
On the same count and under the same terms, then `CC(C)Cn1cnc2c1c(=O)n(C)c(=O)n2C`, with “inactive”.
Turning to `CCN(CC)CCN`, the outcome was inactive.
Regarding `C=CCCCCCCCC`, the compound was classed as inactive.
Consider `CC(C)[C@H]1CC[C@H](C)C[C@@H]1O`, for which the compound was called inactive.
In the case of `O=NN(CCCl)C(=O)NC1CCCCC1`, the outcome was inactive.

System in another assay: not listed separately
Nature of the assay: qHTS assay to identify small molecule agonists of the AP-1 signaling pathway - cell viability counter screen (AID 1159525; calls by dose curve; further: nearly all actives have a fitted effect of over 55% in size). Particulars: ME-180 (cervical carcinoma) AP-1-bla cells viability, ATP luminescence, 5 h; series mostly up to 76.8 µM. In a few lines: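 Intracellular ATP by Cell Titer Glo luminescence (30 min, RT) in the same ME-180 AP-1-bla wells after the 5 h compound exposure at 37 °C. Normalised to tetra n-octyl ammonium bromide and DMSO controls.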
As to `CC(=O)OC1CCCCC1C(C)(C)C` (stereo unspecified), the outcome was inactive.
Same read-out and setting: then `O=C=NCC1CCCC(CN=C=O)C1` (stereo unspecified), with “inactive”; and `CCC(C(=O)OCCN1CCOC(c2ccccc2)C1C)c1ccccc1` (stereo unspecified), with “inactive”; and `COc1nc(N)nc2nc[nH]c12`, with “inactive”.
Consider `CC1(C)[C@H]2CC[C@](C)(C2)[C@H]1O`, for which the compound was called inactive.
Still for that read-out and setting: the value for `O=C1CCCCO1` was “inactive”; that for `CCc1occc(=O)c1O` was “inactive”; that for `Nc1nnnn1-c1ccccc1` was “inactive”.
On the same count and under the same terms, the value for `Cc1ccc2c(c1)C(=O)c1ccccc1C2=O` was “inactive”; that for `NCc1ccc(S(N)(=O)=O)cc1` was “inactive”; that for `COc1cc(/C=C/C(N)=O)cc(OC)c1OC` was “inactive”.
Still for that read-out and setting: the value for `CN(C)CCOC(=O)C(c1ccccc1)C1(O)CCCC1` (stereo unspecified) was “inactive”.
Turning to `C=CC/C=C/C`, the result was inactive.
Still for that read-out and setting: then `C=CC(=O)CCCCC`, with “inactive”; and `CN(C)C(C)(C)CO`, with “inactive”; and `O=C(CN1CCNCC1)NC1CCCCC1`, with “inactive”.
Same read-out and setting: the value for `CCCCCCCCCCOC(C)=O` was “inactive”; that for `CC(=O)OCC(=O)Nc1cc(C#N)cc(NC(=O)COC(C)=O)c1Cl` was “inactive”; that for `CC1(C)Cc2cccc(N)c2O1` was “inactive”.
Same read-out and setting: then `Cc1ccccc1C(N)=O`, with “inactive”; and `Fc1ccccc1`, with “inactive”.
Turning to `CCC(C)C(=O)OCCc1ccccc1` (stereo unspecified), the compound was called inactive.
Same read-out and setting: then `CSc1cnccn1`, with “inactive”.
Consider `CCn1cc(C(=O)O)c(=O)c2cnc(N3CCCC3)nc21`, for which the viability change, negative = cytotoxic is 0.489% [at 6.97 µM] (inactive).
`COc1ccc(CCO)cc1`: the call was inactive.
Still for that read-out and setting: then `CC(C)Cn1cnc2c1c(=O)n(C)c(=O)n2C`, with “inactive”; and `CCN(CC)CCN`, with “inactive”.
Regarding `OCC1(CO)COCOC1`, the result was inactive.
Still for that read-out and setting: then `CC(C)[C@H]1CC[C@H](C)C[C@@H]1O`, with “inactive”; and `O=NN(CCCl)C(=O)NC1CCCCC1`, with “inactive”.
